Source: PubChem BioAssay (NCI)
The panel holds about 83,000 compounds, 20% with a hit somewhere; the sample as a whole holds those more often.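 Method: cells in 96-well plates; compound added at one concentration; 48 h incubation; percent growth measured; values under 10 scored active.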 Activity calls are given as the source filed them.

How the values were obtained:
Experiment in all cases: NCI-60 one-dose screen, 48 h (100 = growth as untreated, 0 = no growth, -100 = all killed)
Details in all cases: 10 µM unless noted
HCT-15 colon = tested on: HCT-15 colon
SNB-75 CNS = tested on: SNB-75 CNS
PC-3 prostate = tested on: PC-3 prostate
SK-MEL-5 melanoma = tested on: SK-MEL-5 melanoma
UACC-62 melanoma = tested on: UACC-62 melanoma
LOX IMVI melanoma = tested on: LOX IMVI melanoma
SK-MEL-28 melanoma = tested on: SK-MEL-28 melanoma
SNB-19 CNS = tested on: SNB-19 CNS
U251 CNS = tested on: U251 CNS

Measured: growth

CC[C@]12C=CCN3CC[C@@]4(c5ccc(OC)cc5N(C)[C@H]4[C@@](O)(C(=O)OC)[C@@H]1OC(=O)CCCN1CCOCC1)[C@@H]32
inactive: HCT-15 colon 110% | SNB-75 CNS 91.5% | PC-3 prostate 105% | SK-MEL-5 melanoma 103% | UACC-62 melanoma 97.6% | LOX IMVI melanoma 110% | SK-MEL-28 melanoma 109%

N#Cc1c(NC(=O)c2cccs2)[n+]([O-])c2ccc(Cl)cc2[n+]1[O-]
inactive: HCT-15 colon 111% | SNB-75 CNS 91.7% | SNB-19 CNS 103% | U251 CNS 99% | PC-3 prostate 96% | SK-MEL-5 melanoma 37.7% | UACC-62 melanoma 82.2% | LOX IMVI melanoma 94.8% | SK-MEL-28 melanoma 106%

CCCNc1nc2ccccc2c2c(=O)c3cccc(Cl)c3sc12
inactive: HCT-15 colon 89.7% | SNB-75 CNS 82.3% | SNB-19 CNS 110% | U251 CNS 97.9% | PC-3 prostate 88.5% | SK-MEL-5 melanoma 97.6% | UACC-62 melanoma 84.3% | LOX IMVI melanoma 90.2% | SK-MEL-28 melanoma 115%

COc1ccc(-c2oc(=O)ccc2-c2cc(OC)c(OC)c(OC)c2)cc1O
active: SNB-75 CNS -1.81%
inactive: HCT-15 colon 27.1% | SNB-19 CNS 22.9% | U251 CNS 22.7% | SK-MEL-5 melanoma 12.1% | UACC-62 melanoma 21.1% | LOX IMVI melanoma 44.4% | SK-MEL-28 melanoma 39.3%

CCOC(=O)c1c(C)nc2ccccc2c1/C=C/c1ccc(OC)cc1
inactive: HCT-15 colon 66% | SNB-75 CNS 76.2% | SNB-19 CNS 75.9% | U251 CNS 79.8% | PC-3 prostate 60.2% | UACC-62 melanoma 45.7% | LOX IMVI melanoma 68.5% | SK-MEL-28 melanoma 96.2%
active: SK-MEL-5 melanoma 2.63%

Cn1c(O)c(C(/C=C/c2ccccc2)=Nc2ccccc2N)c(=O)n(C)c1=O
inactive: HCT-15 colon 91.5% | SNB-75 CNS 90.7% | U251 CNS 101% | PC-3 prostate 77.7% | SK-MEL-5 melanoma 75.4% | UACC-62 melanoma 76.1% | LOX IMVI melanoma 90.3% | SK-MEL-28 melanoma 120%

CSCCC(NC(=O)c1ccccc1)C(=O)N/N=C1\S/C(=C/c2ccc(Cl)cc2)C(=O)N1C (stereo unspecified)
inactive: HCT-15 colon 96.4% | SNB-75 CNS 57.8% | SNB-19 CNS 68.1% | U251 CNS 64.2% | PC-3 prostate 84.9% | SK-MEL-5 melanoma 82.9% | UACC-62 melanoma 91.1% | LOX IMVI melanoma 89.3% | SK-MEL-28 melanoma 85.9%

COc1ccc(C2=Nc3c/c(=C\c4c(O)[nH]c5cc(Cl)ccc45)ccc3=N2)cc1
inactive: HCT-15 colon 55.8% | SNB-75 CNS 41.6% | SNB-19 CNS 95.1% | U251 CNS 74.3% | SK-MEL-5 melanoma 60.7% | UACC-62 melanoma 67.5% | LOX IMVI melanoma 90.6% | SK-MEL-28 melanoma 47%

CC/C=C1/C(=O)C=C[C@@H]1C/C=C\CCCC(=O)OC
inactive: HCT-15 colon 21.2% | SNB-75 CNS 91.5% | SNB-19 CNS 62.9% | U251 CNS 47.8% | PC-3 prostate 57% | UACC-62 melanoma 16.6% | SK-MEL-28 melanoma 89.5%
active: SK-MEL-5 melanoma 9.82% | LOX IMVI melanoma -63.9%

CCOC(=O)C1CCN(c2ccc(N3C[C@@H](CNCc4ccc(C(=N)N)cc4)OC3=O)cc2)CC1
inactive: HCT-15 colon 102% | SNB-75 CNS 83.8% | SNB-19 CNS 98.9% | U251 CNS 104% | PC-3 prostate 94.4% | SK-MEL-5 melanoma 103% | UACC-62 melanoma 97.3% | LOX IMVI melanoma 96.4% | SK-MEL-28 melanoma 105%

N#CCC1=NC(c2cccs2)=Nc2ccccc2S1
inactive: HCT-15 colon 109% | SNB-75 CNS 94% | SNB-19 CNS 87.9% | U251 CNS 87.7% | PC-3 prostate 71.1% | SK-MEL-5 melanoma 93.8% | UACC-62 melanoma 70.1% | LOX IMVI melanoma 99.1% | SK-MEL-28 melanoma 88.4%

CC(/C=C1\SC(=S)N(CC(=O)NC(Cc2c[nH]c3ccccc23)C(=O)O)C1=O)=C\c1ccccc1 (stereo unspecified)
inactive: HCT-15 colon 103% | SNB-75 CNS 87.2% | SNB-19 CNS 98.8% | PC-3 prostate 97.6% | SK-MEL-5 melanoma 96.4% | UACC-62 melanoma 88.3% | LOX IMVI melanoma 92.9% | SK-MEL-28 melanoma 105%

Cn1cc(/C=C2/C(=O)Nc3ccccc32)c2ccccc21
inactive: HCT-15 colon 72.9% | SNB-75 CNS 99.3% | SNB-19 CNS 102% | U251 CNS 78.3% | PC-3 prostate 90.2% | SK-MEL-5 melanoma 79.2% | UACC-62 melanoma 107% | LOX IMVI melanoma 92.1% | SK-MEL-28 melanoma 101%

COc1ccc(NC(=O)c2sc3nc4c(cc3c2N)CCCC4)cc1
active: SK-MEL-5 melanoma 5.04%
inactive: HCT-15 colon 28.6% | SNB-75 CNS 17.3% | SNB-19 CNS 34.7% | U251 CNS 22.6% | PC-3 prostate 26.9% | UACC-62 melanoma 43% | LOX IMVI melanoma 35.8% | SK-MEL-28 melanoma 62.3%

Cc1cc(C(=O)Nc2cc(Nc3ncccc3-c3ncnc4nc[nH]c34)ccc2F)cc(C(F)(F)F)c1
inactive: HCT-15 colon 60.1% | SNB-75 CNS 59.4% | SNB-19 CNS 74.4% | U251 CNS 57.3% | SK-MEL-5 melanoma 29.2% | SK-MEL-28 melanoma 10.3%
active: UACC-62 melanoma -2.36% | LOX IMVI melanoma 1.22%

CC(C)CSc1oc(-c2ccccc2)nc1S(=O)(=O)c1ccccc1
inactive: HCT-15 colon 93.7% | SNB-75 CNS 89.3% | U251 CNS 84.2% | PC-3 prostate 79.9% | SK-MEL-5 melanoma 90.7% | UACC-62 melanoma 66.9% | LOX IMVI melanoma 96.1% | SK-MEL-28 melanoma 115%

COc1cc(N2C(=O)[C@H](c3ccccc3)C2c2ccc(SC)cc2)cc(OC)c1OC (stereo partly specified)
inactive: SNB-75 CNS 69.4% | SNB-19 CNS 30.8% | LOX IMVI melanoma 13.4% | SK-MEL-28 melanoma 60.9%
active: HCT-15 colon 1.35% | U251 CNS 7.35% | SK-MEL-5 melanoma -20.7% | UACC-62 melanoma 7.64%

CC(=O)c1c(Nc2ccc(F)c(F)c2F)[nH]c2c(F)cc(F)cc2c1=O
active: HCT-15 colon 4.32% | SNB-75 CNS -14.8% | U251 CNS 0.133% | SK-MEL-5 melanoma -75.8% | UACC-62 melanoma -27.9% | LOX IMVI melanoma 5.66% | SK-MEL-28 melanoma 4.71%
inactive: SNB-19 CNS 22%

O=[N+]([O-])/C(=C\c1ccco1)c1ccccc1Cl
inactive: HCT-15 colon 67.7% | SNB-75 CNS 64.8% | SNB-19 CNS 79.7% | U251 CNS 72.6% | PC-3 prostate 45.8% | SK-MEL-5 melanoma 76.7% | UACC-62 melanoma 33.8% | LOX IMVI melanoma 64.2% | SK-MEL-28 melanoma 60.3%

Cn1cc(-c2nonc2-c2c[nH]c3ccccc23)c2ccccc21
active: SNB-75 CNS -18.2% | UACC-62 melanoma 8.21%
inactive: HCT-15 colon 16.6% | PC-3 prostate 20.7% | SK-MEL-5 melanoma 21.2% | LOX IMVI melanoma 23.5% | SK-MEL-28 melanoma 41.6%

Cc1[nH]c(/C=C/C(=O)c2ccc(C(F)(F)F)c(F)c2)c(C)c1C(=O)NCC(C)C
inactive: HCT-15 colon 93.8% | SNB-75 CNS 89.4% | SNB-19 CNS 92.2% | U251 CNS 100% | PC-3 prostate 103% | SK-MEL-5 melanoma 99.8% | UACC-62 melanoma 96.6% | LOX IMVI melanoma 90.5% | SK-MEL-28 melanoma 106%

Cc1cc(N2CCN(C)CC2)nc(NCc2cc(Nc3ccnc4cc(Cl)ccc34)ccc2F)n1
inactive: SNB-75 CNS 21.2% | PC-3 prostate 28.6%
active: HCT-15 colon -17.6% | U251 CNS -51.3% | SK-MEL-5 melanoma -98% | UACC-62 melanoma -59.1% | LOX IMVI melanoma -70.1% | SK-MEL-28 melanoma -75.4%

COc1cc(-c2nc3occn3c2-c2ccnc(NCCCNS(=O)(=O)c3ccccc3)n2)ccc1F
active: SK-MEL-5 melanoma -22.4% | UACC-62 melanoma 4.35%
inactive: HCT-15 colon 37.5% | SNB-75 CNS 102% | SNB-19 CNS 78.2% | U251 CNS 73.4% | PC-3 prostate 22.2% | LOX IMVI melanoma 31.5% | SK-MEL-28 melanoma 38%

CCNC(=O)Oc1ccc(/C(=C(/C)Cc2ccc(OC)cc2)c2ccc(OCCN3CCCC3)cc2)cc1
inactive: HCT-15 colon 45.9% | SNB-75 CNS 73.8% | SNB-19 CNS 80.4% | U251 CNS 54.3% | PC-3 prostate 66.4% | SK-MEL-5 melanoma 57.7% | UACC-62 melanoma 69.1% | LOX IMVI melanoma 60.8% | SK-MEL-28 melanoma 66.1%

O=C(N/N=C/c1ccc(O)cc1O)c1ccc(Nc2ccnc(C(F)(F)F)c2)cc1
inactive: HCT-15 colon 39.7% | SNB-75 CNS 62.2% | SNB-19 CNS 32% | U251 CNS 24.6% | PC-3 prostate 50.2% | SK-MEL-5 melanoma 20.7% | UACC-62 melanoma 11.7% | LOX IMVI melanoma 12.9% | SK-MEL-28 melanoma 60.7%

CNC(=O)c1c(NC(=O)c2ccc(C(C)(C)C)cc2)sc2c(CN(C)C)c(O)ccc12
active: HCT-15 colon -77.3% | SNB-19 CNS 0.882% | U251 CNS -29.9% | PC-3 prostate -23.3% | SK-MEL-5 melanoma -29.5% | UACC-62 melanoma -85.9% | LOX IMVI melanoma -88.5% | SK-MEL-28 melanoma -89.1%
inactive: SNB-75 CNS 94.9%

CCN(CC)c1ccc(/C=C\c2cc(C)c3cc(C)ccc3n2)cc1
active: SK-MEL-5 melanoma 2.69%
inactive: HCT-15 colon 21.1% | SNB-75 CNS 39.7% | SNB-19 CNS 49.5% | U251 CNS 25.6% | PC-3 prostate 23.1% | UACC-62 melanoma 36.8% | LOX IMVI melanoma 18.1%

COC(=O)Cc1nc(C#N)c(N(C)C)o1
inactive: HCT-15 colon 99.4% | SNB-75 CNS 78.5% | SNB-19 CNS 96.1% | U251 CNS 98.8% | PC-3 prostate 99.4% | SK-MEL-5 melanoma 102% | UACC-62 melanoma 87.6% | LOX IMVI melanoma 97.7% | SK-MEL-28 melanoma 104%

CO[C@H](C(=O)[C@@H](O)[C@@H](C)O)[C@@H]1Cc2cc3cc(O[C@H]4C[C@@H](O[C@H]5C[C@@H](O)[C@H](O)C(C)O5)[C@H](O)C(C)O4)c(C)c(O)c3c(O)c2C(=O)[C@H]1O[C@H]1C[C@@H](O[C@H]2C[C@@H](O[C@H]3C[C@@H](OC)[C@H](O)C(C)O3)[C@@H](O)C(C)O2)C(O)(O)C(C)O1 (stereo partly specified)
active: SNB-75 CNS -41.6% | U251 CNS 9.8% | SK-MEL-5 melanoma -51.5% | UACC-62 melanoma -43.5% | LOX IMVI melanoma 3.54% | SK-MEL-28 melanoma -15.5%
inactive: HCT-15 colon 34.2% | SNB-19 CNS 11.8% | PC-3 prostate 19.4%

CCN(CC)CCOc1ccc(Nc2ncc3cc(-c4ccc(O)cc4)c(=O)n(C)c3n2)cc1
active: PC-3 prostate -49.3% | LOX IMVI melanoma -11.7%
inactive: HCT-15 colon 19.7% | SNB-75 CNS 27.7% | SNB-19 CNS 62.4% | U251 CNS 53.9% | SK-MEL-5 melanoma 92.9% | UACC-62 melanoma 93.3% | SK-MEL-28 melanoma 55.7%
